{
  "source": "PubChem BioAssay (NCI)",
  "note": "About 83,000 compounds went through this panel and 20% of them were active in at least one assay; those are over-represented in the sample as a whole.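 Growth was measured after 48 h exposure to one concentration of compound in 96-well plates. Values under 10 count as active.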 Values without a mark were called inactive. Calls of active or inactive are those of the source.",
  "data": [
    {"test_system": "NCI-H322M lung", "assay": "NCI-60 one-dose screen, 48 h (100 = growth as untreated, 0 = no growth, -100 = all killed)", "conditions": "10 µM unless noted", "values": [
      {"smiles": "CCOC(=O)c1ccccc1-c1c2ccc(=[N+](C)C)cc-2oc2cc(N(C)C)ccc12", "growth": "12.6%"},
      {"smiles": "O=C(Nc1ncc(Cc2cc(C(F)(F)F)ccc2Cl)s1)c1cccs1", "growth": "65.5%"},
      {"smiles": "Clc1ccccc1-c1cnn2cc(-c3ccccc3)cnc12", "growth": "87%"},
      {"smiles": "NC1(CO)COC(c2ccccc2)OC1", "note": "(stereo not drawn)", "growth": "100%"},
      {"smiles": "COc1cc(OC)cc(-c2ccc(-c3ccc(C(=N)N)o3)o2)c1", "growth": "71.2%"},
      {"smiles": "CN1CCN(Cc2ccc(NC(=O)c3cncc(C#Cc4cnc5ccc(Cl)nn45)c3)cc2C(F)(F)F)CC1", "growth": "-14.2% (active)"},
      {"smiles": "NS(=O)(=O)c1ccc(NC(=O)/C(=C\\c2ccc(Cl)cc2Cl)NC(=O)c2ccccc2)cc1", "growth": "102%"},
      {"smiles": "C/C=C(/C)n1cnc2c(Nc3ccccn3)nc(Cl)nc21", "growth": "99.3%"},
      {"smiles": "CS(=O)(=O)Nc1cc(-c2ccc3ncc(C#N)c(Nc4ccc(F)c(Cl)c4)c3c2)cnc1Cl", "growth": "5.43% (active)"},
      {"smiles": "CNC(=O)c1cc(Oc2cccc3nc(NC(=O)Nc4cc(C(F)(F)F)ccc4Cl)ccc23)ccn1", "growth": "101%"},
      {"smiles": "CN1CCN(Cc2ccc(NC(=O)c3cncc(C#Cc4cnc(N)c5ccc(F)cc45)c3)cc2C(F)(F)F)CC1", "growth": "23.5%"},
      {"smiles": "CCN1CCN(CC(=O)Nc2nc3ccc(NCc4ccc(F)cc4)cc3s2)CC1", "growth": "94.3%"},
      {"smiles": "COc1ccc(NC(=O)Nc2ccc(OCCCCCC(=O)NO)cc2)cc1", "growth": "94.7%"},
      {"smiles": "CNC1=CC(=O)c2c(C(=O)OC)c(C)[n+]([O-])c(C)c2C1=O", "growth": "71.9%"},
      {"smiles": "Nc1nc(NC(=O)Nc2ccc(C(=O)O)cc2)nn1-c1ccc(S(N)(=O)=O)cc1", "growth": "90.4%"},
      {"smiles": "O=C(CCCCCCN1CC(=O)N2[C@H](c3ccc(Cl)cc3)c3[nH]c4ccccc4c3C[C@@H]2C1=O)NO", "growth": "64.1%"},
      {"smiles": "CC(=O)OC[C@]12CC[C@@H]([C@@H](C)c3nnc(-c4ccncc4)o3)[C@@H]1[C@H]1CC[C@@H]3[C@@]4(C)CC[C@H](OC(C)=O)C(C)(C)[C@@H]4CC[C@@]3(C)[C@]1(C)CC2", "growth": "95.9%"},
      {"smiles": "Cc1ccc(C(=O)Nc2cccc(C#Cc3cccc4[nH]nc(N)c34)c2)cc1C(F)(F)F", "growth": "79.2%"},
      {"smiles": "CCCCNC(=O)Oc1ccc(/C(=C(/C)Cc2ccc(OC)cc2)c2ccc(OCCN3CCCCCC3)cc2)cc1", "growth": "97.1%"},
      {"smiles": "Cc1ccc2nc(/C(C#N)=C(/CCCO)NC(Cc3ccccc3)C(=O)OCc3ccccc3)[nH]c(=O)c2c1", "note": "(stereo not drawn)", "growth": "94.4%"},
      {"smiles": "O=C1/C(=C2\\SC(=S)N(C3CC3)C2=O)SC(=S)N1C1CC1", "growth": "95.6%"},
      {"smiles": "CC1=CC(c2ccco2)=C2C(N)=NNC2N1", "note": "(stereo not drawn)", "growth": "92.6%"},
      {"smiles": "Nc1nc2c(c3ncccc13)C(c1cccc(Cl)c1)Cc1ncccc1-2", "note": "(stereo not drawn)", "growth": "49.7%"},
      {"smiles": "O=C(O)c1ccc(-c2ccc(/C=N/Nc3nc(Nc4ccccc4)nc(N4CCCCC4)n3)o2)cc1", "growth": "55.1%"},
      {"smiles": "COC(=O)c1c2c(c(C)[n+]([O-])c1C)C(=O)C(NCc1cccc(Cl)c1)=CC2=O", "growth": "1.86% (active)"},
      {"smiles": "Fc1ccc(Cn2cc(CSc3nc4ccccc4o3)nn2)cc1", "growth": "91.9%"},
      {"smiles": "CC1CCN(C(=O)CCCl)c2ccccc21", "note": "(stereo not drawn)", "growth": "107%"},
      {"smiles": "CC1CCN(C(=S)SCC(=O)NC(=O)c2ccccc2)CC1", "growth": "105%"},
      {"smiles": "CCOc1ccc(-n2nc(C(=O)NCc3ccccc3OC)nc2-c2cc(OC)c(OC)c(OC)c2)cc1", "growth": "52.4%"},
      {"smiles": "COc1ccc(C(=O)N2c3ccccc3Sc3ccccc32)c(C(F)(F)F)c1", "growth": "53.4%"},
      {"smiles": "O=C(N=Nc1c(O)[nH]c2ccccc12)Nc1ccc(F)cc1", "growth": "93.8%"},
      {"smiles": "O=C(O)c1cn(C2CC2)c2cc(N3CCN(C(=O)Nc4nc(-c5ccc(Br)cc5)cs4)CC3)c(F)cc2c1=O", "growth": "6.95% (active)"},
      {"smiles": "CCN1C(=O)N(CC)C2C1NN=c1s/c(=C\\c3ccc(C(F)(F)F)cc3)c(=O)n12", "note": "(stereo not drawn)", "growth": "45.2%"},
      {"smiles": "Cc1ccc(C(=O)c2ccc(CC(=O)N=Nc3c(O)[nH]c4ccc(Br)cc34)n2C)cc1", "growth": "92%"},
      {"smiles": "Cc1ccc(Cl)cc1NC(=O)c1sc2nc3c(cc2c1N)C(=O)CCC3", "growth": "95.7%"},
      {"smiles": "Clc1ccc(-c2cc(-c3ccccc3)nc(NCCNc3ccnc4cc(Cl)ccc34)n2)cc1", "growth": "44.6%"},
      {"smiles": "N#C/C(=C\\c1cn(Cc2ccccc2)c2ccccc12)C(=O)Nc1ncc(Cc2ccccc2Cl)s1", "growth": "36.1%"},
      {"smiles": "CC/C=C\\C[C@H](O)C/C=C1/C(=O)C=C[C@@H]1C/C=C\\CCCC(=O)O", "growth": "85.6%"},
      {"smiles": "C#Cc1cccc(Nc2nc(C)nc3cc(NC(=O)CCl)ccc23)c1", "growth": "-31.3% (active)"}
    ]},
    {"test_system": "HOP-62 NSCLC", "assay": "NCI-60 one-dose screen, 48 h (100 = growth as untreated, 0 = no growth, -100 = all killed)", "conditions": "10 µM unless noted", "values": [
      {"smiles": "CCOC(=O)c1ccccc1-c1c2ccc(=[N+](C)C)cc-2oc2cc(N(C)C)ccc12", "growth": "6.81% (active)"},
      {"smiles": "O=C(Nc1ncc(Cc2cc(C(F)(F)F)ccc2Cl)s1)c1cccs1", "growth": "42.5%"},
      {"smiles": "Clc1ccccc1-c1cnn2cc(-c3ccccc3)cnc12", "growth": "86%"},
      {"smiles": "NC1(CO)COC(c2ccccc2)OC1", "note": "(stereo not drawn)", "growth": "104%"},
      {"smiles": "COc1cc(OC)cc(-c2ccc(-c3ccc(C(=N)N)o3)o2)c1", "growth": "81.4%"},
      {"smiles": "CN1CCN(Cc2ccc(NC(=O)c3cncc(C#Cc4cnc5ccc(Cl)nn45)c3)cc2C(F)(F)F)CC1", "growth": "-15.7% (active)"},
      {"smiles": "NS(=O)(=O)c1ccc(NC(=O)/C(=C\\c2ccc(Cl)cc2Cl)NC(=O)c2ccccc2)cc1", "growth": "95.7%"},
      {"smiles": "C/C=C(/C)n1cnc2c(Nc3ccccn3)nc(Cl)nc21", "growth": "102%"},
      {"smiles": "CS(=O)(=O)Nc1cc(-c2ccc3ncc(C#N)c(Nc4ccc(F)c(Cl)c4)c3c2)cnc1Cl", "growth": "1.41% (active)"},
      {"smiles": "CNC(=O)c1cc(Oc2cccc3nc(NC(=O)Nc4cc(C(F)(F)F)ccc4Cl)ccc23)ccn1", "growth": "95.2%"},
      {"smiles": "CN1CCN(Cc2ccc(NC(=O)c3cncc(C#Cc4cnc(N)c5ccc(F)cc45)c3)cc2C(F)(F)F)CC1", "growth": "7.94% (active)"},
      {"smiles": "CCN1CCN(CC(=O)Nc2nc3ccc(NCc4ccc(F)cc4)cc3s2)CC1", "growth": "91.8%"},
      {"smiles": "COc1ccc(NC(=O)Nc2ccc(OCCCCCC(=O)NO)cc2)cc1", "growth": "102%"},
      {"smiles": "CNC1=CC(=O)c2c(C(=O)OC)c(C)[n+]([O-])c(C)c2C1=O", "growth": "97.9%"},
      {"smiles": "Nc1nc(NC(=O)Nc2ccc(C(=O)O)cc2)nn1-c1ccc(S(N)(=O)=O)cc1", "growth": "93.6%"},
      {"smiles": "O=C(CCCCCCN1CC(=O)N2[C@H](c3ccc(Cl)cc3)c3[nH]c4ccccc4c3C[C@@H]2C1=O)NO", "growth": "61.9%"},
      {"smiles": "CC(=O)OC[C@]12CC[C@@H]([C@@H](C)c3nnc(-c4ccncc4)o3)[C@@H]1[C@H]1CC[C@@H]3[C@@]4(C)CC[C@H](OC(C)=O)C(C)(C)[C@@H]4CC[C@@]3(C)[C@]1(C)CC2", "growth": "98.4%"},
      {"smiles": "Cc1ccc(C(=O)Nc2cccc(C#Cc3cccc4[nH]nc(N)c34)c2)cc1C(F)(F)F", "growth": "58.7%"},
      {"smiles": "CCCCNC(=O)Oc1ccc(/C(=C(/C)Cc2ccc(OC)cc2)c2ccc(OCCN3CCCCCC3)cc2)cc1", "growth": "85.6%"},
      {"smiles": "Cc1ccc2nc(/C(C#N)=C(/CCCO)NC(Cc3ccccc3)C(=O)OCc3ccccc3)[nH]c(=O)c2c1", "note": "(stereo not drawn)", "growth": "88.2%"},
      {"smiles": "O=C1/C(=C2\\SC(=S)N(C3CC3)C2=O)SC(=S)N1C1CC1", "growth": "99.3%"},
      {"smiles": "CC1=CC(c2ccco2)=C2C(N)=NNC2N1", "note": "(stereo not drawn)", "growth": "88.8%"},
      {"smiles": "Nc1nc2c(c3ncccc13)C(c1cccc(Cl)c1)Cc1ncccc1-2", "note": "(stereo not drawn)", "growth": "20.1%"},
      {"smiles": "O=C(O)c1ccc(-c2ccc(/C=N/Nc3nc(Nc4ccccc4)nc(N4CCCCC4)n3)o2)cc1", "growth": "85%"},
      {"smiles": "COC(=O)c1c2c(c(C)[n+]([O-])c1C)C(=O)C(NCc1cccc(Cl)c1)=CC2=O", "growth": "41.6%"},
      {"smiles": "Fc1ccc(Cn2cc(CSc3nc4ccccc4o3)nn2)cc1", "growth": "87.5%"},
      {"smiles": "CC1CCN(C(=O)CCCl)c2ccccc21", "note": "(stereo not drawn)", "growth": "112%"},
      {"smiles": "CC1CCN(C(=S)SCC(=O)NC(=O)c2ccccc2)CC1", "growth": "96.7%"},
      {"smiles": "CCOc1ccc(-n2nc(C(=O)NCc3ccccc3OC)nc2-c2cc(OC)c(OC)c(OC)c2)cc1", "growth": "62.2%"},
      {"smiles": "COc1ccc(C(=O)N2c3ccccc3Sc3ccccc32)c(C(F)(F)F)c1", "growth": "42.8%"},
      {"smiles": "O=C(N=Nc1c(O)[nH]c2ccccc12)Nc1ccc(F)cc1", "growth": "83.2%"},
      {"smiles": "O=C(O)c1cn(C2CC2)c2cc(N3CCN(C(=O)Nc4nc(-c5ccc(Br)cc5)cs4)CC3)c(F)cc2c1=O", "growth": "21.8%"},
      {"smiles": "CCN1C(=O)N(CC)C2C1NN=c1s/c(=C\\c3ccc(C(F)(F)F)cc3)c(=O)n12", "note": "(stereo not drawn)", "growth": "39.1%"},
      {"smiles": "Cc1ccc(C(=O)c2ccc(CC(=O)N=Nc3c(O)[nH]c4ccc(Br)cc34)n2C)cc1", "growth": "89.6%"},
      {"smiles": "Cc1ccc(Cl)cc1NC(=O)c1sc2nc3c(cc2c1N)C(=O)CCC3", "growth": "60.9%"},
      {"smiles": "Clc1ccc(-c2cc(-c3ccccc3)nc(NCCNc3ccnc4cc(Cl)ccc34)n2)cc1", "growth": "81.2%"},
      {"smiles": "N#C/C(=C\\c1cn(Cc2ccccc2)c2ccccc12)C(=O)Nc1ncc(Cc2ccccc2Cl)s1", "growth": "12.5%"},
      {"smiles": "CC/C=C\\C[C@H](O)C/C=C1/C(=O)C=C[C@@H]1C/C=C\\CCCC(=O)O", "growth": "96.9%"},
      {"smiles": "C#Cc1cccc(Nc2nc(C)nc3cc(NC(=O)CCl)ccc23)c1", "growth": "-84.2% (active)"}
    ]}
  ]
}
